According to ChEMBL document CHEMBL1157539, “Thousands of chemical starting points for antimalarial lead identification” (Nature, 2010):

These compounds were tested on Plasmodium falciparum (assay: GSK_TCMDC: Inhibition of Plasmodium falciparum Dd2 in whole red blood cells, using parasite LDH activity as an index of growth. Test compounds present at 2uM).
Type: functional

First: CS(=O)(=O)Cc1ccc(Nc2nccc(-c3c(-c4cccc(NC(=O)C5CCCCC5)c4)nn4ncccc34)n2)cc1
Second: Cc1ccc(-c2nnc(Nc3ccc(CC(N)=O)cc3)c3ccccc23)cc1S(=O)(=O)NCC1CCCO1 (stereo not given)
The Inhibition of the first is higher: 99% for the first, 64% for the second.

Going from Cc1ccc(C(=O)Nc2cccc(-c3ccc(N4CCN(C)CC4)nn3)c2)cc1[N+](=O)[O-] to CN1CCN(CC(=O)Nc2ccc(-c3csc(-c4nc5ccccc5[nH]4)c3)cc2)CC1, the Inhibition rises from 40% to 46%.

Compared with CC(C)c1ccc2oc(-c3ccc(NC(=O)c4ccc([N+](=O)[O-])o4)cc3)nc2c1, CCc1cccc2c(C#N)cn(CC(=O)Nc3ccc(OC)cc3)c12 is lower in Inhibition: 95% for the first, 76% for the second.

Going from CC(C)N1CCN(c2ccc(OCCCCN3CCN(c4cccc(Cl)c4Cl)CC3)cc2Cl)CC1.Cl to Oc1ccc(CN2CCC(N3CCN(CCc4ccccc4)CC3)C(O)C2)cc1Cl (stereo not given), the Inhibition rises from 34% to 77%.

Compared with CC(C)(C)c1ccc(NC(=O)c2cccc(CN3CCCN(Cc4cccc(Cl)c4)CC3)c2)cc1.O=C(O)C(F)(F)F, Cc1cccc2nc(-c3ccc(-c4cccc(CN5CCN(CCN6CCOCC6)CC5)c4)s3)[nH]c12.O=C(O)C(F)(F)F is higher in Inhibition: 30% for the first, 83% for the second.

Compared with O=C1SC(=Cc2ccc(O)c(O)c2)C(=O)N1c1ccccc1, COc1ccc(Cn2c(=O)[nH]c3cc(C(=O)NC4CCN(Cc5ccccc5)CC4)ccc3c2=O)cc1 is higher in Inhibition: 17% for the first, 45% for the second.

Going from FC(F)(F)c1ccc(NC(=S)N2CCC(CCN3CCC(c4c[nH]c5ccccc45)CC3)CC2)cc1 to O=C(N[C@@H](Cc1ccccc1)CN1CCC(Oc2ccc(F)cc2)CC1)c1ccc(OCCCN2CCCCC2)cc1.O=C(O)C(F)(F)F, the Inhibition rises from 37% to 92%.

O=C(Cc1c[nH]cn1)Nc1cccc(-c2ccc(-c3nc4cc(C(F)(F)F)ccc4[nH]3)cc2)c1 and O=C(Nc1ccc(Cl)cc1)Nc1cccc(-c2ccc(-c3nc4cc(F)ccc4[nH]3)cc2)c1 are the same in Inhibition: 99% for the first, 99% for the second.

First: COc1cc(Nc2ccnc3ccc(C(F)(F)F)cc23)ccc1OCCCc1ccccc1
Second: O=[N+]([O-])c1cccc(/C=N/Nc2ccnc3ccc(C(F)(F)F)cc23)c1
The Inhibition of the first is higher: 51% for the first, 35% for the second.

Compared with COc1ccccc1N1CCN(C(C(=O)NCc2ccc(C)cc2)c2ccc(C)cc2)CC1 (stereo not given), CC(C)NCc1ccc(-c2ccc(CN3CCCC(c4ccccc4)C3)cc2)c(C(=O)NC2Cc3ccccc3C2)c1.O=C(O)C(F)(F)F (stereo not given) is lower in Inhibition: 79% for the first, 64% for the second.

Compared with COc1ccc(C(=O)CCC(=O)N(CCSC(C)(C)C)Cc2ccc(-c3ccc(CNCCc4ccc(S(C)(=O)=O)cc4)cn3)cc2)cc1F.O=C(O)C(F)(F)F, CN(C)CC(=O)N(Cc1ccc(Cl)c(Cl)c1)Cc1csc(-c2ccc(CNCc3ccccc3)cc2)n1.O=C(O)C(F)(F)F is lower in Inhibition: 42% for the first, 32% for the second.

Compared with C[C@H](Cc1ccc(OCCCCCCOc2ccc(C[C@@H](C)NC[C@H](O)c3cccc(Cl)c3)cc2)cc1)NC[C@H](O)c1cccc(Cl)c1.Cl, CCCCCCNC(=N)c1ccc(OCCCCCOc2ccc(C(=N)NCCCCCC)cc2)cc1.Cl is lower in Inhibition: 99% for the first, 98% for the second.

Compared with CC1(C)N=C(N)N=C(N)N1O.Cl, CN(C)CCCNc1ncnc2c1[nH]c1ccc(Cl)cc12 is higher in Inhibition: 1% for the first, 3% for the second.

First: Cl.Cn1c(=N)n(CC(=O)N2CCc3ccc(Cl)cc3C2Cc2ccc(Cl)c(Cl)c2)c2ccccc21 (stereo not given)
Second: O=C(NCCN1CCCCC1)c1ccc(CNC(=O)c2ccc(O)c(-c3ccc(Cl)c(Cl)c3)c2)cc1
The Inhibition of the first is lower: 52% for the first, 68% for the second.

Going from CCCCCCCCCCNCC(O)c1ccc(O)c(C(=O)OC)c1 (stereo not given) to CCCC(N)C(=O)NC1CCN(c2c(F)c(N)c3c(=O)c(C(=O)O)cn4c3c2Oc2ccccc2-4)C1.Cl (stereo not given), the Inhibition rises from 97% to 98%.

Compared with COc1ccc(Cc2nc3c(n2C(C)=O)SC(c2ccc(Cl)c(Cl)c2)=NN3C(C)=O)cc1, COc1ccc2nc3cc(Cl)ccc3c(NCc3ccccc3)c2c1.Cl is higher in Inhibition: 22% for the first, 50% for the second.

Compared with Nc1ncc(-c2cccc(F)c2)cc1-c1nc2cc(F)ccc2[nH]1.O=C(O)C(F)(F)F, NCCCNc1ccc(-c2ccc(NC(=O)Nc3cc(C(F)(F)F)ccc3F)cc2)cn1.O=C(O)C(F)(F)F is lower in Inhibition: 88% for the first, 66% for the second.

First: O=C([C@H]1CCCCN1c1ccc([N+](=O)[O-])c2ccccc12)N1CCN(c2ncccn2)CC1
Second: Cl.N#Cc1ccc2c(c1)CCN(CCC1CCC(NC(=O)c3cc4cccc([N+](=O)[O-])c4[nH]3)CC1)C2 (stereo not given)
The Inhibition of the first is lower: 5% for the first, 28% for the second.

Compared with Nc1nccc2ccc(-c3ccncc3)cc12, COc1ccc(NC(=O)[C@H](Cc2ccccc2)Nc2cc(C)nc(NCCc3cccnc3)n2)cc1.O=C(O)C(F)(F)F is lower in Inhibition: 95% for the first, 5% for the second.

Compared with CC(C)Nc1cc(C(=O)N[C@@H](Cc2ccccc2)[C@H](O)CNCc2cccc(C(F)(F)F)c2)c(F)c(N2CCCCS2(=O)=O)c1.O=CO, O=C(O)C1CC(=O)N(c2ccc(Cl)cc2)C1 (stereo not given) is lower in Inhibition: 78% for the first, 33% for the second.
